The record followed here is PubChem BioAssay AID708 (SRMLSC, 2007).

Among all 65,000 compounds or so, fewer than 10 were called active.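 Rule for the calls: active = at 10 µM dose, initial 340 nm absorbance at least 2 fold that of control wells; inactive = change under 2 fold.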 A selection follows.

This assay is described as follows: compound light absorbance at 340 nm, profiling panel, artefact control, biochemical, MLSMR library, data from PS, PMK, MK assays (AID 708).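 Note: initial absorbance extrapolated from kinetic A340 decline of NADH oxidation.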 Particulars: compound absorbance at 340 nm, fold over control; at 10 µM; stronger effect = higher value.
On to `CCCc1cc(=O)[nH]c(SCC(=O)OCc2ccccc2)n1`, for which the fold change is 1.02 (inactive).
The figure for `CCOC(=O)C1=C(C)N=c2s/c(=C\C(=O)OC)c(=O)n2C1c1ccc(OC)cc1` (stereo not given) is 1.09 (inactive).
In the case of `CCOC(=O)C1CCCN(Cc2nc(N)nc(Nc3ccc(C)cc3)n2)C1` (stereo not given), the fold change is 1 (inactive).
With `CN(C)CCNC(=O)C(C(=O)c1ccccc1)n1ccccc1=O` (stereo not given), the fold change was 1.03 (inactive).
The figure for `COCCNC(=S)c1ccc(OC)cc1` is 1.01 (inactive); for `CCOC(=O)CSc1nnc(-c2cccc(Br)c2)o1` it is 1.02 (inactive); for `N#Cc1nc(N)nc(N(c2ccccc2)c2ccccc2)n1` it is 1 (inactive).
In the case of `Cc1ccccc1N1C(=O)C2ON(c3ccccc3)C(c3ccncc3)C2C1=O` (stereo not given), the fold change is 0.99 (inactive).
Turning to `O=C(CCN1C(=O)c2ccccc2C1=O)NCCN1CCOCC1`, the fold change is 0.99 (inactive).
Regarding `COc1ccccc1-c1cc(C(=O)NCCCn2ccnc2)no1`, the fold change is 0.99 (inactive).
For `NC(=O)Cn1c(=O)oc2ccccc21`, the fold change was 0.97 (inactive).
The figure for `O=C(Cn1c(=O)sc2ccccc21)Nc1nc2c(s1)CCCC2` is 1.03 (inactive); for `O=C(Cn1nc(C(F)(F)F)c2c1CCC2)NCc1ccc(F)cc1` it is 1.04 (inactive).
In the case of `Cc1ccc(Oc2ccc(N)cc2)cc1`, the fold change is 1.02 (inactive).
For the compound `CCOC(=O)N1CCN(C(=O)CSc2nnc(-c3c[nH]c4ccccc34)n2CCOC)CC1`, the fold change was 1.06 (inactive).
For the compound `Cc1ccc(N2CCN(S(=O)(=O)N(C)C)CC2)cc1Cl`, the fold change is 1.01 (inactive).
Consider `O=S(N1CCCCCC1)C12CC3CC(CC(C3)C1)C2` (stereo not given), for which the fold change was 0.99 (inactive).
The figure for `CC(C)OC(=O)CN1C(=O)c2ccccc2C1=O` is 1.01 (inactive); for `CCS(=O)(=O)N1CCC(C(=O)N2CCN(c3ccccc3)CC2)CC1` it is 1.02 (inactive).
`CC1(C)CC(=O)c2sc(N)nc2C1`: the fold change is 1.11 (inactive).
The figure for `O=C(NCc1ccco1)c1cnn2c(C(F)(F)F)cc(-c3ccco3)nc12` is 1.04 (inactive).
For `CC1CCCN(c2ccc(C(=O)NCCc3ccccc3)cn2)C1` (stereo not given), the fold change is 1.04 (inactive).
As for `O=C(c1ccc2c(c1)C(=O)N(c1ccc(Cl)cc1)C2=O)N1CCN(c2ccccn2)CC1`, the fold change is 1 (inactive).
The figure for `Cc1ccc2c(c1)c1ncn(CCC3=CCCCC3)c(=O)c1n2C` is 1 (inactive); for `CCNc1nc(SCCOc2ccccc2)nc(N(C)C)n1` it is 1.04 (inactive); for `CCC(C(=O)NC1CCCC1)N(C(=O)c1snc(C(N)=O)c1N)c1ccc2c(c1)OCCO2` (stereo not given) it is 1.1 (inactive).
As for `COc1ccc(C(=O)N(CCN2CCOCC2)CC(=O)NC2CCCC2)cc1OC`, the fold change is 0.98 (inactive).
The figure for `OCCCN1c2ccccc2Nc2nnc(-c3ccccc3)cc21` is 1.04 (inactive).
On to `COc1ccccc1-c1cc(C(=O)N2CCCCC2)no1`, for which the fold change is 1.02 (inactive).
For `Cc1ccc2nc(-c3ccc(SCC(=O)Nc4cc(C)on4)nc3)[nH]c2c1`, the fold change is 1.14 (inactive).
For `CCNS(=O)(=O)c1ccc(NC(=O)Nc2cccc(OC)c2)cc1`, the fold change was 1.06 (inactive).
`O=C(NC1CCCC1)c1ccc(Br)s1`: the fold change is 1.03 (inactive).
Consider `CCOC(=O)CSc1nnc(CNC(=O)Cc2ccccc2)n1-c1ccccc1OC`, for which the fold change is 0.99 (inactive).
With `CCOc1ccc(C(CC(=O)O)NC(=O)COc2ccccc2)cc1` (stereo not given), the fold change was 1.03 (inactive).
`CCCC1C(c2ccccc2)C(C#N)(C#N)C2(C#N)CC1(N)NC2=O` (stereo not given): the fold change is 1.02 (inactive).
In the case of `C#CCNc1nc(C(C)C)nc2c1nnn2Cc1ccccc1F`, the fold change is 1.04 (inactive).
For `CN(C)/C=C1\C=C(c2ccccc2)OC1=O`, the fold change is 1.21 (inactive).
On to `O=C(c1cnn2ccccc12)N1CCc2ccccc21`, for which the fold change was 1.12 (inactive).
For the compound `CCOc1ccc(Cn2nnc(C(=O)Nc3ccc(OC)cc3OC)c2N)cc1`, the fold change is 0.98 (inactive).
As to `COc1ccc(NC(=O)c2cccc(NC(=O)c3ccco3)c2)c(OC)c1`, the fold change is 1.07 (inactive).
Take `O=C(NCCc1ccccn1)c1ccc(COc2ccccc2)o1`: the fold change is 0.98 (inactive).
Regarding `CCOC(=O)C1CCN(C(=O)Nc2ccc(Cl)cc2)CC1`, the fold change is 1.01 (inactive).
For the compound `COc1cccc(N(CC(=O)NC2CCCC2)C(=O)Cn2nnc(-c3ccc(C)cc3)n2)c1`, the fold change was 1.01 (inactive).
For `Cc1nc(SCC(=O)Nc2cc(C)on2)c2c3c(sc2n1)CCCC3`, the fold change was 1.02 (inactive).
The figure for `CC1CCN(Cc2nc3c(c(=O)n(C)c(=O)n3C)n2CCc2ccccc2)CC1` is 0.98 (inactive); for `NC(=O)COc1ccc2c3c(c(=O)oc2c1)CCCCC3` it is 1.15 (inactive).
The figure for `CCc1cc(=O)oc2cc(OCC(=O)N3CCCc4ccccc43)ccc12` is 1.08 (inactive).
As for `CCOC(=O)N1CCC(NC(=O)CCc2cn(C)c3ccccc23)CC1`, the fold change was 0.98 (inactive).
As to `Cc1ccnc(N2C(=O)c3ccccc3C2Nc2ccc3c(c2)OCCO3)c1` (stereo not given), the fold change was 1.06 (inactive).
For the compound `CCOc1ccc(-c2cn(S(=O)(=O)c3cccc4nsnc34)nc2N)cc1`, the fold change is 0.98 (inactive).
As to `c1ccc(-n2ncc3c2ncn2c(CSc4nc5ccccc5s4)nnc32)cc1`, the fold change was 1.06 (inactive).
With `c1ccc2c(CNn3cnnc3)cccc2c1`, the fold change is 1.05 (inactive).
Regarding `Cc1ccc(C(=O)NCC2CCCO2)o1` (stereo not given), the fold change was 1.04 (inactive).
Take `CCn1c(CSc2nncn2-c2ccc(OC)cc2)nc2cc(S(=O)(=O)N(C)C)ccc21`: the fold change was 0.96 (inactive).
The figure for `CC(C)(O)C#Cc1ccc(C(=O)N2CCC(C(N)=O)(N3CCCCC3)CC2)cc1` is 1.04 (inactive); for `CCN(CC)S(=O)(=O)c1ccc2nc(COC(=O)c3n[nH]c4ccccc34)[nH]c2c1` it is 1.03 (inactive).
The figure for `COc1cccc(-c2nnc(NC(=O)c3ccc(S(=O)(=O)N(CC(C)C)CC(C)C)cc3)o2)c1` is 1.06 (inactive); for `CC12COC3(C(=O)Nc4ccc(Cl)cn4)CC1CCC32C` (stereo not given) it is 1.04 (inactive); for `Cc1nc(N2CCCC2C(=O)O)c2oc3ccccc3c2n1` (stereo not given) it is 1.02 (inactive).
The figure for `CCCCN(CC)CCCNC(=O)CS(=O)(=O)Cc1nc(-c2cccc(OC)c2)oc1C` is 1 (inactive); for `CC(=O)Nc1cccc(Oc2cc(C#N)c(C#N)cc2N2CCOCC2)c1` it is 1.1 (inactive); for `Cn1c2ccccc2c2c(C(=O)N3CCN(c4ccc(F)cc4)CC3)cn(C3CCCC3)c(=O)c21` it is 1.05 (inactive).
As for `COc1ccc(CCNS(=O)(=O)c2ccc(C(=O)NCc3ccco3)cc2)cc1OC`, the fold change was 0.99 (inactive).
In the case of `Cc1ccc(S(=O)(=O)NC(C)C(=O)Nc2ccccc2C(=O)N2CCCC2)cc1` (stereo not given), the fold change was 0.96 (inactive).
With `COc1ccc(-n2nnnc2SCC(=O)c2ccc(OC)c(OC)c2)cc1`, the fold change was 1.03 (inactive).
With `Cn1cnc2c1c(=O)n(Cc1c(Cl)cccc1Cl)c(=O)n2C`, the fold change is 1.04 (inactive).
The figure for `Cc1cc(C(=O)NCCCc2ccccc2)no1` is 1 (inactive).
Consider `COc1ccc(C(=O)Cn2nnc(-c3ccc(N4CCOCC4)cc3)n2)cc1OC`, for which the fold change is 1 (inactive).
Take `CCOc1cccc(-c2nn3c(-c4ccccn4)nnc3s2)c1`: the fold change was 1.01 (inactive).
As to `O=C(CN1CCN(C(=O)c2ccco2)CC1)Nc1ccc(Cl)c(C(F)(F)F)c1`, the fold change is 1 (inactive).
